Among the data in PubChem BioAssay (NCI) are growth values, retold here.

About 83,000 compounds went through this panel and 20% of them were active in at least one assay; those are over-represented in the sample as a whole.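 Testing used 96-well plates and a 48-hour single-concentration exposure. Example: -40 means 40% of the starting cells died.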 Unmarked numbers belong to inactive results. Calls of active or inactive are those of the source. Rule for the calls: active = growth percent below 10; inactive = the rest.

Some test systems named below: NCI-H23 lung; NCI-H226 lung; NCI-H322M lung; HOP-62 NSCLC; NCI-H460 lung; HOP-92 NSCLC; NCI-H522 lung; A549/ATCC NSCLC; 786-0 renal; COLO 205 colon; DU-145 prostate; K-562 leukemia; MALME-3M melanoma; MDA-MB-231 breast; RXF 393 renal; SF-268 CNS; SF-295 CNS; SF-539 CNS; UACC-257 melanoma; M14 melanoma.
Common to all, as to test: NCI-60 one-dose screen, 48 h (100 = growth as untreated, 0 = no growth, -100 = all killed)
Conditions in all cases: 10 µM unless noted

Take `COc1ccc(S(=O)(=O)N(Cc2ccc3c(c2)C=CC(C)(C)O3)c2ccccc2)cc1OC`: the growth in the experiment on NCI-H23 lung is 47.6%; with NCI-H226 lung it was 55.4%; in the experiment on NCI-H322M lung, 102%; with HOP-62 NSCLC it was 87.1%; with NCI-H460 lung it was 76.7%; in the experiment with HOP-92 NSCLC, 88.2%. The growth was 61.5% in the experiment on NCI-H522 lung; 79.1% in the experiment on A549/ATCC NSCLC; 87.1% in the experiment with 786-0 renal; 64.7% with COLO 205 colon; 96.6% in the experiment with DU-145 prostate; 63.2% in the experiment on K-562 leukemia. Besides, the growth in the experiment with MALME-3M melanoma is 83.4%; in the experiment on MDA-MB-231 breast, 96.6%; in the experiment with RXF 393 renal it was 77.2%; with SF-268 CNS, 87.4%; in the experiment on SF-295 CNS, 70.6%; in the experiment with SF-539 CNS, 97.3%. The growth in the experiment with UACC-257 melanoma was 61.9%; in the experiment with M14 melanoma, 87.6%.

For `CC12CCC3C(CCC4Cc5[nH]c6ccccc6c5CC43C)C1CCC2O` (stereo not given), the growth is 49.3% in the experiment on NCI-H23 lung; 41.3% in the experiment on NCI-H226 lung; 43% in the experiment on NCI-H322M lung; 62.8% in the experiment with HOP-62 NSCLC; 5.72% (active) with NCI-H460 lung; 63.4% in the experiment with HOP-92 NSCLC. In addition, the growth was 26.4% in the experiment with NCI-H522 lung; 41.5% in the experiment on A549/ATCC NSCLC; 33.5% in the experiment on 786-0 renal; 45% in the experiment on COLO 205 colon; -21.2% (active) in the experiment with DU-145 prostate; 5.1% (active) in the experiment with K-562 leukemia. The growth with MALME-3M melanoma is 48.3%; in the experiment on MDA-MB-231 breast, 37.1%; in the experiment on RXF 393 renal it was -13.8% (active); in the experiment with SF-268 CNS it was 47.5%; with SF-295 CNS, -10.7% (active); in the experiment on SF-539 CNS it was 9.54% (active). Also, the growth in the experiment on UACC-257 melanoma was 74.1%; with M14 melanoma, 20.6%.

Take `COC(=O)[C@@H](C)C[C@H](Cc1ccccc1)NC(=O)c1nc([C@@H](C[C@H](C(C)C)N(C)C(=O)[C@@H](NC(=O)[C@H]2C[C@H](O)CCN2C)C(C)C)OC(C)=O)sc1C(C)C`: the growth in the experiment on NCI-H23 lung is 23.8%; in the experiment on NCI-H226 lung, -35.5% (active); in the experiment with NCI-H322M lung, 26.5%; in the experiment on HOP-62 NSCLC, 1.87% (active); in the experiment on NCI-H460 lung it was 2.31% (active); in the experiment with HOP-92 NSCLC, 25%. For the same molecule, the growth in the experiment on NCI-H522 lung was -21.9% (active); in the experiment on A549/ATCC NSCLC, 10.7%; with 786-0 renal it was 3.94% (active); in the experiment on COLO 205 colon, -65.9% (active); in the experiment on DU-145 prostate, -4.78% (active); in the experiment with K-562 leukemia, 5.9% (active). Further, the growth was 28.4% in the experiment on MALME-3M melanoma; 3.71% (active) in the experiment on MDA-MB-231 breast; 18.9% in the experiment on RXF 393 renal; 13.8% with SF-268 CNS; -16.8% (active) in the experiment with SF-295 CNS; -36.9% (active) in the experiment with SF-539 CNS. For the same molecule, the growth in the experiment on UACC-257 melanoma is 66.1%; in the experiment on M14 melanoma, -22.4% (active).

`Cn1cc(-c2csc(-c3cn(CCCCN4CCCCC4)c4ccccc34)n2)c2cccnc21`: the growth in the experiment with NCI-H23 lung was 42.7%; in the experiment with NCI-H226 lung it was 68.2%; in the experiment with NCI-H322M lung, 88.2%; in the experiment on HOP-62 NSCLC it was 51.6%; in the experiment with NCI-H460 lung, -44.9% (active); in the experiment with HOP-92 NSCLC it was 46.3%. The growth is 48% with NCI-H522 lung; -47.1% (active) with A549/ATCC NSCLC; -85.1% (active) with 786-0 renal; -73.7% (active) in the experiment with COLO 205 colon; 21% in the experiment with DU-145 prostate; -57.8% (active) with K-562 leukemia. For the same molecule, the growth with MALME-3M melanoma was -66.9% (active); in the experiment with MDA-MB-231 breast it was -63.5% (active); with RXF 393 renal, -84.5% (active); in the experiment with SF-268 CNS, 1.24% (active); with SF-295 CNS it was -18% (active); in the experiment on SF-539 CNS, -73.2% (active). Also, the growth in the experiment with UACC-257 melanoma was -67.3% (active); in the experiment on M14 melanoma, -80.3% (active).

As for `C[Se]C(=O)c1ccccc1OC(C)=O`, the growth with NCI-H23 lung is 53.9%; in the experiment on NCI-H226 lung, 6.57% (active); in the experiment with NCI-H322M lung, 91.4%; in the experiment with HOP-62 NSCLC, 48.9%; in the experiment with NCI-H460 lung, 37.5%; with HOP-92 NSCLC, 38.4%. In addition, the growth was 63.8% in the experiment on NCI-H522 lung; 59.2% with A549/ATCC NSCLC; 79.4% in the experiment on 786-0 renal; 111% in the experiment on COLO 205 colon; 76.9% in the experiment with DU-145 prostate; 74.8% with K-562 leukemia. Further, the growth was 68.7% in the experiment on MALME-3M melanoma; 68.3% in the experiment with MDA-MB-231 breast; 11.7% in the experiment with RXF 393 renal; 18.3% with SF-268 CNS; 48.6% in the experiment with SF-295 CNS; 50.3% with SF-539 CNS. For the same molecule, the growth in the experiment with UACC-257 melanoma was 49.1%; in the experiment on M14 melanoma, 20.8%.

With `C#Cc1ccc2c(c1)C(c1ccccc1)=NCC(=O)N2C`, the growth in the experiment on NCI-H23 lung was 63.3%; in the experiment with NCI-H226 lung, 69%; in the experiment on NCI-H322M lung it was 77.7%; with HOP-62 NSCLC, 49.8%; in the experiment with NCI-H460 lung, 17.4%; in the experiment on HOP-92 NSCLC it was 72.2%. The growth in the experiment on NCI-H522 lung is 9.39% (active); in the experiment on A549/ATCC NSCLC it was 53.6%; in the experiment on 786-0 renal, 59%; with COLO 205 colon, 15.8%; in the experiment with DU-145 prostate it was 70.1%; with K-562 leukemia it was 15.6%. The growth was 74.5% in the experiment on MALME-3M melanoma; 50.8% in the experiment on MDA-MB-231 breast; 83.8% in the experiment on RXF 393 renal; 58.8% with SF-268 CNS; 25% with SF-295 CNS; 41.4% with SF-539 CNS. Also, the growth is 68.5% in the experiment on UACC-257 melanoma and 18.5% in the experiment with M14 melanoma.

In the case of `O=C(Nc1ccc([N+](=O)[O-])cc1)C(Cl)(Cl)Cl`, the growth with NCI-H23 lung was 96.5%; in the experiment with NCI-H226 lung, 97.8%; in the experiment with NCI-H322M lung, 90.1%; in the experiment with HOP-62 NSCLC, 96.9%; in the experiment on NCI-H460 lung, 104%; with HOP-92 NSCLC, 88%. The growth with NCI-H522 lung is 106%; in the experiment with A549/ATCC NSCLC it was 94%; in the experiment on 786-0 renal, 96.6%; in the experiment on COLO 205 colon, 107%; with DU-145 prostate, 96.7%; in the experiment on K-562 leukemia, 98.2%. The growth in the experiment with MALME-3M melanoma was 97.6%; in the experiment on MDA-MB-231 breast, 95%; with RXF 393 renal, 116%; in the experiment with SF-268 CNS, 97.6%; with SF-295 CNS, 96.9%; in the experiment on SF-539 CNS it was 94.2%. Moreover, the results for the growth in the experiment on UACC-257 melanoma and in the experiment with M14 melanoma were 96.7% and 94.1%, respectively.
